# Experimental data published in PubChem BioAssay (NCATS).
# Values joined by “and” are separate entries in the source; they are usually repeats but may differ in a detail not shown here. Equal entries are not always repeated. Inconclusive results are not listed. Active and inactive are the calls of the source. Calls come from the whole dose curve.
# Target: Bile acid receptor (Homo sapiens) (UniProt Q96RI1)
# Assay: qHTS assay for small molecule agonists of farnesoid X receptor signaling (AID 588527);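 note: series mostly up to about 77 µM; 0% = vehicle basal and 100% = reference agonist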
# Conditions: HEK293T FXR-UAS-bla, beta-lactamase ratio, 16 h; activation: hits give high values
# Source text: NIH Chemical Genomics Center [NCGC] U.S. Environmental Protection Agency [EPA] National Institutes of Environmental Health Sciences [NIEHS] National Toxicology Program [NTP] NCGC Assay Overview The farnesoid-X-receptor (FXR), a nuclear hormone receptor is highly expressed in liver, intestine, kidney and adrenal cortex. Natural ligands of FXR are the bile acids (Cholic acid, Chenodeoxy cholic acid etc). It is an important regulator of diverse metabolic pathways, including the bile acid homeostasis, lipid and glucose metabolisms. FXR regulates the expression of target genes by binding either as a monomer or as a heterodimer with RXR (retinoid X receptor). As FXR regulates a large number of target genes involved in bile acid, lipoprotein and glucose metabolisms, it is a potential pharmacological target for bile acid and lipid disorders. Thus screening environmental chemicals on FXR signaling can be used for the studies focused on metabolic syndrome, hepatic and intestinal toxicity etc.
# NCGC Assay Protocol Summary Using a beta-lactamase reporter-gene under control of Farnesoid X receptor (FXR) response element, a cell-based assay [GeneBLAzer FXR-UAS-bla assay developed by Invitrogen] was used to measure FXR ligands signaling. GeneBLAzer FXR-UAS-bla HEK293T cells were used with assay medium containing 10% dialyzed FBS. The assay was performed in clear bottom black Greiner 1536-well plates. Chenodeoxycholic acid and Guggulsterone were used in the screen as agonist and antagonist positive controls respectively. Library compounds were measured for their ability to stimulate the reporter gene activity. Compounds were screened in a titration series in 1536-well format. […] Data was normalized relative to Chenodeoxycholic acid control (100 uM, 100%), and DMSO only wells (basal, 0%). Concentration-response titration points for each compound were fitted to the Hill equation yielding concentrations of half-maximal stimulation (EC50) and maximal response (efficacy) values. qHTS protocol for FXR beta-lactamase assay in agonist mode [Step] [Parameter] [Value] [Description] 1. Reagent; 6 uL; 5000 cells/well 2. Incubation; 37 C for 5-7 hrs 3. Compounds; 23 nL; 0.59 nM to 92 uM 4. Controls (Chenodeoxycholic acid); 23 nL, - One column with dose response, start 200 uM, 1:2 dilutions in duplicates - Final concentrations of 100 uM and 60 uM in two columns 5. Incubation; 37 C for 16 hrs 6. Detection reagent; 1 uL of CCF4-dye 7. Incubation; RT for 2 hrs 8. Detection; Fluorescence; Envision plate reader
# Chain of Bile acid receptor (Homo sapiens) (Q96RI1 whole entry, looked up): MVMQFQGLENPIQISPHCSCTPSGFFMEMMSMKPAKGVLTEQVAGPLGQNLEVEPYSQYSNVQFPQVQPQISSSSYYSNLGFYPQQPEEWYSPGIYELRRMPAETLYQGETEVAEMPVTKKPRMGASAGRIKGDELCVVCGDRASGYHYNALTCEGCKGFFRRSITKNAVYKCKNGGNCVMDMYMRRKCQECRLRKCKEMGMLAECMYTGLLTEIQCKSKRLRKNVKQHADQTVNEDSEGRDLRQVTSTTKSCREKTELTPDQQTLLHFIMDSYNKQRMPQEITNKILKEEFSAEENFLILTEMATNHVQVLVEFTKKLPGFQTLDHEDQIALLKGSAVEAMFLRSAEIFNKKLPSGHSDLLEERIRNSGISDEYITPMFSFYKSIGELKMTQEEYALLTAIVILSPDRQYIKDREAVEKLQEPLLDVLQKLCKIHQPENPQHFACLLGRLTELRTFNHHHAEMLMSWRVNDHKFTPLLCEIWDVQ
row,SMILES,activation
1,CCC/C(=N\OCC)C1=C(O)CC(O)(CC(C)S(=O)(=O)CC)CC1=O (stereo not given),0.69% (inactive)
2,N#CCNC(=O)c1cnccc1C(F)(F)F,-0.0822% (inactive)
3,COc1ccc(C(=O)Nc2ccccc2)cc1[N+](=O)[O-],-2.07% (inactive)
4,CCC[CH2][Sn]([Cl])([CH2]CCC)[CH2]CCC,7.19% (inactive)
5,O=[As](O)(O)O,-0.515% (inactive)
6,Nc1cc(Cl)c([N+](=O)[O-])cc1O,-1.43% (inactive)
7,CNc1cnn(-c2cccc(C(F)(F)F)c2)c(=O)c1Cl,-1.1% (inactive)
8,CCCCC/C=C\C/C=C\CCCCCCCC(=O)O,-2.08% (inactive) and -1.01% (inactive)
9,CCCCOC(=O)[C@@H](C)Oc1ccc(Oc2ccc(C(F)(F)F)cn2)cc1,-2.63% (inactive)
10,CCOP(OCC)OCC,-1.35% (inactive)
11,COP(=S)(OC)Oc1nc(Cl)c(Cl)cc1Cl,0.351% (inactive)
12,CC(C)(C)CC(C)(C)c1ccc(OCCO)cc1,2.48% (inactive)
13,COCC(=O)N(c1c(C)cccc1C)N1CCOC1=O,-0.109% (inactive)
14,CNC(=O)Oc1cccc(N=CN(C)C)c1,-2.76% (inactive)
15,O=C(O)C1C(C(=O)O)C2(Cl)C(Cl)=C(Cl)C1(Cl)C2(Cl)Cl (stereo not given),0.987% (inactive)
16,CC(CCC(=O)O)(c1ccc(O)cc1)c1ccc(O)cc1,-2.09% (inactive) and 0.383% (inactive)
17,C=Cc1ccc(C=C)cc1,-3.75% (inactive)
18,CCCCCCCCCCCCc1ccccc1,3.31% (inactive)
19,COc1ccc(C(O)(c2cncnc2)C2CC2)cc1 (stereo not given),-0.99% (inactive)
20,CCC[CH2][Sn]([CH2]CCC)([CH2]CCC)[O][Sn]([CH2]CCC)([CH2]CCC)[CH2]CCC,0.0431% (inactive)

row,SMILES,activation
1,CNC(=O)/C=C(\C)OP(=O)(OC)OC,6.76% (inactive)
2,C1CC[CH]([Sn]([CH]2CCCCC2)[CH]2CCCCC2)CC1,0.852% (inactive)
3,CCO,-3.44% (inactive)
4,Nc1ccc(-c2ccc(N)c(O)c2)cc1O,-0.21% (inactive)
5,c1ccc2c(c1)Cc1ccccc1-2,0.0131% (inactive)
6,CC(C)=CC1C(C(=O)OCc2coc(Cc3ccccc3)c2)C1(C)C (stereo not given),3.82% (inactive)
7,CC(=O)c1c(C)c([N+](=O)[O-])c(C(C)(C)C)c([N+](=O)[O-])c1C,1.55% (inactive)
8,Cc1ccc(C#N)cc1,-2.61% (inactive)
9,O=[N+]([O-])c1ccc(Oc2ccc(C(F)(F)F)cc2[N+](=O)[O-])cc1,-1.37% (inactive)
10,CC(C)C1(C)N=C(c2ncccc2C(=O)O)NC1=O (stereo not given),-1.77% (inactive)
11,CC(C)O,-0.657% (inactive)
12,CCSC(=O)N(CC)C1CCCCC1,-3.64% (inactive)
13,Nc1cccc(O)c1,-1.81% (inactive)
14,COC(=O)CCSCCC(=O)OC,-4.49% (inactive)
15,O=C(O)C(F)(F)C(F)(F)C(F)(F)C(F)(F)C(F)(F)C(F)(F)C(F)(F)C(F)(F)F,3.01% (inactive) and 1.7% (inactive)
16,Cc1ccc(C(=O)c2ccccc2)cc1,-0.352% (inactive)
17,O=C(O)C(c1ccc(Cl)cc1)c1ccc(Cl)cc1,-2.74% (inactive)
18,Cc1nc2ccc(Cl)cc2[nH]1,-1.36% (inactive)
19,CCCCCCCCCCCCCCN,2.17% (inactive)
20,C=CC(=O)NCO,0.901% (inactive) and -4.9% (inactive)
